Experimental data from PubChem BioAssay AID1224865 (Sanford-Burnham Center for Chemical Genomics, 2016).
Screen size: about 360,000 compounds; about 1,100 (0.31%) were called active. Rule as the data show it: active = activity change above about 30% (passing the limit was not always enough); inactive = the rest. Many of the other results were omitted from the sample, so actives are more common in it than they were.

target: Hepatocyte nuclear factor 4-alpha (Homo sapiens) (UniProt P41235); test: change in binding of human HNF4A to DNA, primary screen, biochemical, fluorescence polarization, FITC-DNA (AID 1224865); conditions: 1 h, at 10 µM, hits give high values
Sequence (P41235 whole entry, looked up): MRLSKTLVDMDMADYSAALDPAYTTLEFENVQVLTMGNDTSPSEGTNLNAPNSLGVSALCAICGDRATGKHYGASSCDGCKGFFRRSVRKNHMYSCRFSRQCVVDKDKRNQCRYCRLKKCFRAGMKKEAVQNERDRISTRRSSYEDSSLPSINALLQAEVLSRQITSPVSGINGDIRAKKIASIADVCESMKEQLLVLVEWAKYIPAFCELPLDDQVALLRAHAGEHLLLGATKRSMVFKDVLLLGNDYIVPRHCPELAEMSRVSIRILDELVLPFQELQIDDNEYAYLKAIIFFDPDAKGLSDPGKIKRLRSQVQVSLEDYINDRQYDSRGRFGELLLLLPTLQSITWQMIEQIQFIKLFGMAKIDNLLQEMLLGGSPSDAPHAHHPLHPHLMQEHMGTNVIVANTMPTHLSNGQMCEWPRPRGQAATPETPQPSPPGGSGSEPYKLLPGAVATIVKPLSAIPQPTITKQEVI

SMILES	activity change
CCN(CC)c1ccc([N+](=O)[O-])c2cccnc12	4.4% (inactive)
C=Cn1ccnc1P(=S)(c1cc(N(CC)CC)ns1)c1nccn1C=C	-0.17% (inactive)
CN1CCN(C(=S)SCC(=O)Nc2ccc(Cl)cc2C(=O)c2ccccc2)CC1	-2.35% (inactive)
CCOCCc1c(O)[nH]c(=S)[nH]c1=O	-0.41% (inactive)
COc1ccc(-c2nn(CCC#N)cc2C(=O)Nc2ccc(C(C)=O)cc2)cc1	2.38% (inactive)
O=C(CN1CCCCC1)Nc1ccc(Br)cc1C(=O)c1ccccc1Cl	-1.1% (inactive)
O=C(CCN1CCCCC1)NCC(=O)Nc1ccc(Br)cc1C(=O)c1ccccc1	53% (active)
COc1ccccc1N=Nc1c(O)[nH]c(=S)[nH]c1=O	68.8% (active)
O=C1N=c2ccccc2=C/C1=C\c1c(O)[nH]c(=S)[nH]c1=O	4.26% (inactive)
CC1CC=CCC12C(=O)NC(=S)NC2=O (stereo not given)	-0.2% (inactive)
